# Screening results: PubChem, several laboratories
# A selection: hits, their analogues and other compounds. The true share with any hit is near 4.2%.
# tim10-1 inh: tim10-1 yeast growth inhibition; inhibition, % at 20 µM; S. cerevisiae tim10-1 ts strain growth, BacTiter-Glo, 24 h; AID 463190; 330,000 tested, 2.2% active;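 active = inhibition of at least 40%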;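 also: mutant grown at 25 °C; 0% = DMSO wells with yeast and 100% = wells holding no yeast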
# TIM10 inh: inhibits growth of TIM10 yeast strain. S. cerevisiae TIM10 strain growth, BacTiter-Glo luminescence, 24 h. inhibition, % at 10 µM. 330,000 tested, 1.4% active;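 active = inhibition of 40% or more at the single tested concentration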;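 also: wild-type TIM10 isogenic control strain grown at permissive 25 °C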
# NALP3 yeast inh: blocks the NALP3 inflammasome reconstituted in yeast | Yeast reconstituted NLRP3/ASC/caspase-1, beta-gal luminescence, 24 h | inhibition, % at 10 µM | 330,000 tested, 0.39% active;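 active = inhibition of 50% or more; inactive = inhibition below 50%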;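 also: plate controls were induced DMSO wells for no effect and uninduced yeast grown without galactose for full effect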
# tim23-1 inh: inhibits growth of tim23-1 mutant yeast. 330,000 tested, 1.3% active. inhibition, % at 20 µM. S. cerevisiae tim23-1 growth, BacTiter-Glo luminescence, 24 h;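 active = growth inhibition of the mutant yeast at or above 50%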;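 also: temperature-sensitive mutant grown at 25 °C; plate controls were DMSO-treated mutant yeast for no effect and medium wells lacking yeast for full effect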
# PfHsp90 yeast 2: reduces growth (ATP signal) of yeast expressing P. falciparum Hsp90; S. cerevisiae expressing PfHsp90, BacTiter-Glo ATP, 48 h; yeast lacking PDR1 and PDR3 efflux regulators; inhibition, % at 9.4 µM; 310,000 tested, 0.32% active; AID 504621;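 active = every replicate shows inhibition above about 80%, whatever the replicate mean, limit read from the data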;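 also: 0% = DMSO neutral controls and 100% = 20 µM radicicol positive controls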
# NALP1 yeast inh: blocks the NALP1 inflammasome reconstituted in yeast. S. cerevisiae NALP1/ASC/caspase-1 growth, X-gal OD620, 72 h. inhibition, % at 10 µM. 280,000 tested, 0.61% active; in the data active = inhibition mostly above about 24%, no sharp cut-off; inactive = mostly below about 32%
# tim10-1 confirm: confirmation of tim10-1 mutant yeast growth inhibitors | inhibition, % at 20 µM | S. cerevisiae tim10-1 ts strain growth, BacTiter-Glo, 24 h | shares compounds with tim10-1 inh | AID 463213 | 7,400 tested, 56% active;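 active = inhibition of yeast growth at or above a set limit in either of two repeat tests at 20 µM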;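 also: tim10-1 mutant grown at permissive 25 °C to find synthetic lethal compounds; 0% = DMSO yeast wells and 100% = medium wells without yeast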
# Numbers without * were called inactive; nt = no result shown.
SMILES,tim10-1 inh,TIM10 inh,NALP3 yeast inh,tim23-1 inh,PfHsp90 yeast 2,NALP1 yeast inh,tim10-1 confirm
COC(=O)c1c(NC(=O)Cc2ccccc2)sc2c1CC(C)(C)NC2(C)C,11,7,13,6,-8,25,nt
COc1ccc(CN(C)S(=O)(=O)c2ccc3c(c2)OCCO3)cc1,47*,17,33,36,11,4,20
Cc1nc(Nc2ccc(Cl)cc2Cl)sc1C(=O)Nc1ccccc1,47*,15,39,29,12,22,31*
CC(C)N(Cc1ccccc1)C(=O)COC(=O)c1ccc2c(c1)OCCO2,22,-5,23,-12,-2,2,nt
Cn1c(SC2=CS(=O)(=O)c3ccccc32)nc2ccccc21,44*,30,27,33,-14,5,30
O=C(Nc1ccc(F)cc1)c1cc2ccccc2o1,8,3,24,12,-5,26,nt
Cn1c(-c2sccc2OCc2ccccc2)n[nH]c1=S,50*,9,23,10,2,-17,16
Nc1nc(CCl)nc(Nc2ccccc2)n1,26,15,-3,13,10,5,nt
O=c1[nH]c(NNC(=S)NCc2ccccc2)nc2c1C1(CCCCC1)Cc1ccccc1-2,43*,32,4,21,nt,-6,30
COc1cccc(NC(=O)CSc2c3c(nc4ccccc24)CCCC3)c1,43*,31,3,34,6,25,26
Cn1c(N)c(C(=O)COC(=O)Cc2ccc(Cl)cc2Cl)c(=O)n(C)c1=O,24,19,5,29,22,nt,nt
O=C(NCCN1CCOCC1)c1ccc(Cl)c([N+](=O)[O-])c1,-16,-5,22,-12,22,5,nt
Cc1nn(CC(=O)N2CCCC2)c(=O)c2cc3cc(F)ccc3n12,9,1,9,5,14,7,nt
Cc1cccc(Nc2cc(C)nc3ccccc23)c1,-15,-6,18,-5,-6,3,nt
Cc1ccc(C(=O)OCC(=O)NC2CCCC2)cc1C,0,-4,35,18,19,19,nt
COc1ccc(CC(=O)Nc2nc(-c3cc(OC)ccc3OC)cs2)cc1,43*,10,20,42,28,6,35*
Cc1ccc(OCC(=O)O/N=C(\N)c2ccccn2)cc1,-13,23,45,15,16,-2,nt
COc1ccc(-c2cc(C3CCN(C(=O)OC(C)(C)C)CC3)[nH]n2)cc1,44*,34,5,39,nt,10,39*
Cc1ccc(SCCNS(=O)(=O)c2ccc(F)cc2)cc1,41*,-13,21,36,nt,nt,15
Cc1ccc(-c2noc(CN(C(=O)c3ccc4c(c3)OCO4)C(C)C)n2)cc1,15,27,3,16,-23,18,nt
CCc1ccc(C(C)NC(=O)c2ccc3c(c2)OCO3)cc1 (centres undefined),2,-5,27,-2,-42,14,nt
CCN(c1ccccc1)S(=O)(=O)c1ccc2c(c1)N(C(C)=O)CCS2,29,-3,11,26,11,9,nt
CCOC(=O)c1cc2c(ccc3nc(C)c(C)c32)[nH]c1C,50*,24,7,18,-9,16,13
O=C(Nc1cccc(S(=O)(=O)Nc2ccc(Cl)cc2)c1)c1cc2c(s1)CCCC2,40*,23,1,25,-2,28,16
CCN(CC)Cc1ccccc1CNC(=O)c1cccc(S(=O)(=O)Nc2ccc3c(c2)OCO3)c1,0,10,9,5,0,nt,nt
SMILES,tim10-1 inh,TIM10 inh,NALP3 yeast inh,tim23-1 inh,PfHsp90 yeast 2,NALP1 yeast inh,tim10-1 confirm
C/C(=N\Nc1nc2ccccc2s1)c1ccc2c(c1)OCO2,42*,31,2,23,-21,34,5
N#Cc1c(N2CCCC(O)C2)nc(N)c2c(N)nc3c(c12)CC(=O)N3C12CC3CC(CC(C3)C1)C2 (centres undefined),50*,36,9,34,-14,7,33*
Cc1cc(SCC(=O)N/N=C/c2ccco2)nc2ccccc12,40*,3,6,28,18,6,15
S=C(Nc1cccnc1)NC1CCCCCCC1,50*,32,8,33,38,10,45*
CC(=O)Nc1ccccc1-c1ccc(C)o1,-1,5,-1,1,5,6,nt
Cc1cc(C)nc(SCC(=O)N/N=C/c2ccc3c(c2)OCO3)n1,-5,-5,11,7,23,1,nt
Cc1cc(=O)oc2cc(OC(=O)CCCCCN3C(=O)c4ccccc4C3=O)ccc12,49*,26,-2,40,22,14,43*
Cc1ccc(CN2CC(C(=O)Nc3ccc(S(=O)(=O)N4CCCCC4)cc3)CC2=O)cc1 (centres undefined),9,2,10,-5,-20,7,nt
CC(=O)Cn1ncc(N2CCCCC2)c(Cl)c1=O,1,-8,-14,-4,-7,0,nt
O=C(CN1CCOCC1)Nc1ccc2c(c1)CCC2,-3,-5,4,-1,-22,nt,nt
COc1cccc(Nc2ncccc2C(=O)Nc2ccccc2)c1,53*,26,34,43,6,3,38*
Cc1cccc(NC(=O)c2ccc3c(c2)OCCO3)c1,-15,3,27,50,17,8,nt
N/C(=N\OC(=O)CCCOc1ccccc1)c1ccncc1,11,-3,6,13,15,15,nt
CC(C)n1nc(C(=O)Nc2nnc(C3CC3)s2)c2ccccc2c1=O,15,15,4,31,-2,0,nt
Cc1ccc2c(c1)c1c(n2CC(O)Cn2nc(C)c(Br)c2C)CCCC1 (centres undefined),43*,7,-4,23,-63,6,11
CN(C)CCCN(C(=O)c1nc2ccccc2s1)c1nc2ccc(F)cc2s1,-3,12,10,18,-18,nt,nt
CCOc1cc(/C=N\Nc2nc(Nc3ccccc3)nc(N3CCOCC3)n2)ccc1OC(=O)c1ccco1,42*,28,4,20,-66,4,27
O=C(NC(NNc1ccc([N+](=O)[O-])cc1)(C(F)(F)F)C(F)(F)F)c1ccc(Cl)cc1,64*,35,13,37,-39,-25,51*
Cc1ccccc1-n1c(SCc2ccccn2)nc2n[nH]c(C)c2c1=N,40*,18,16,38,21,24,38*
CCOC(=O)Cc1csc(NC(=S)NC(=O)C(C)(C)C)n1,41*,17,-3,34,-7,14,18
COc1cc2c(cc1OC)C(c1cccs1)NCC2 (centres undefined),-12,-9,14,-1,12,3,nt
